Assay results: PubChem BioAssay AID1241 (SRMLSC, 2008)
The whole screen tested about 1,200 compounds, of which about 840 (70%) were called active. No rule for the calls is given here. The set was probably picked from earlier hits. A selection follows. Entries with a potency or affinity are not part of this list.

assay: NF-kB promoter reporter activators, neuronal cells, dose response, cell-based, SH-SY5Y, luciferase (AID 1241); settings: series mostly up to 30 µM

Fold induction over control, inactive:
C(=C\c1nc(-c2ccccc2)no1)/c1ccccc1
CNc1oc(/C=C/c2ccccc2)nc1C#N
CCc1ccc(-c2nn(-c3ccccc3)cc2CSC(=N)N)cc1
O=C(Nc1ccc2c(c1)OCCO2)c1cccs1
Cc1ccccc1-c1noc(-c2ccccc2F)n1
Cc1cccc(-c2noc(-c3ccc(Cl)cc3[N+](=O)[O-])n2)c1
COc1ccc(-c2cc(=O)c3cc(C)ccc3[nH]2)cc1
CCOC(=O)c1sc(-c2ccc(OC)cc2)cc1N
N#CC(=C1CCCC1)c1nc(-c2ccccc2)cs1
Nc1nc(-c2ccc3c(c2)CCCC3)cs1
O=c1oc2cc(Br)ccc2n1CSC1=NCCS1
CCCCOC(=O)Nc1ccc2c(C)cc(=O)oc2c1
O=C(Nc1ccc(Cl)cc1)c1ccc(Br)cc1F
Cc1ccc(C(=O)Nc2ccc3c(c2)nc2n3CCSC2)cc1
CN1C(=O)/C(=C\C=C2/CCCN2C)N(C)C1=S
Nc1nonc1-c1noc(COc2ccccc2Cl)n1
COc1ccc(C(=O)NNC(=S)Nc2ccccc2)cc1
Cc1cccc(Nc2nc3c(s2)CCCC3)c1
Oc1ccccc1CNc1ccc(Br)cn1
COc1ccccc1CNc1ccc(CNc2ncn[nH]2)cc1
O=C(NCCCn1ccnc1)c1cc(-c2ccccc2)on1
O=C(NCCCN1CCOCC1)c1cc(-c2cccs2)on1
Cc1csc2nc(CSc3ccc(Cl)cc3)cn12
O=C(Cc1cn2ccsc2n1)OCc1ccccc1
CCOc1cccc2cc(-c3csc(NC(=O)CCC(=O)NCCCN4CCC(C)CC4)n3)c(=O)oc12
Cc1ccc(Nc2ncnc3c2oc2ccccc23)cc1
Cc1ccc(N2C(=O)C(NC(=O)c3ccccc3)(C(F)(F)F)C3=C2CC(C)(C)CC3=O)cc1 (stereo unspecified)
COCCn1nnnc1C(CC(C)C)N1CCN(c2cccc(OC)c2)CC1 (stereo unspecified)
CC(C)(C)NC(=O)C[n+]1ccc(C(N)=O)cc1
O=C(NCC1CCCO1)c1cc(-c2ccccc2)on1 (stereo unspecified)
COc1ccc2c(c1)CCc1c(C(=O)NCC(C)C)noc1-2
Cc1ccc(N=C/C(C(=O)C(F)(F)F)=C(\O)c2ccco2)cc1Cl
C/C(=N\NC(=O)c1ccoc1C)c1cccnc1
CC(/C=N/NC(=O)c1cccs1)=C\c1ccco1
CC(=O)CSc1ncnc2c1cnn2-c1ccccc1
O=[N+]([O-])c1ccc(F)cc1OCc1nc(-c2cccs2)no1
Cc1ccccc1-c1nnc(SCc2ccccc2F)o1
CCCn1c(/C=C/c2ccccc2)nc2ccccc21
CCCCCNc1nc(-c2ccccc2)cs1
COc1ccc(-c2csc(-c3ccc(C(=O)O)cc3)n2)cc1
CC1=C/C(=N\OS(=O)(=O)c2ccccc2)C(C(C)C)=CC1=O
CCOc1ccc2ccccc2c1CNCCN1CCOCC1
COc1ccccc1-c1noc(-c2ccccc2)n1
CC(=O)Nc1ccc(-c2cn3cc(C)ccc3n2)cc1
CCOc1ccc(/C=N/n2c(SC)nnc2-c2ccccc2)cc1OCC
CC(=O)Oc1ccc(/C=N/NC(=S)Nc2ccccc2)cc1
O=C(Cc1ccccc1F)Nc1ccc(SC(F)F)cc1
Cc1nc(NC(=O)c2cccs2)ccc1Br
Cc1ccc(C(=O)Nc2ccc3nc(C)sc3c2)s1
O=C(NC(=S)Nc1cccc(-c2ccc(CO)o2)c1)c1cccs1
COC(=O)c1ccc2nc(NC(=O)C(C)C)sc2c1
CN(C)CCCN(C(=O)/C=C/c1cccs1)c1nc2c(F)cccc2s1
CC1Cc2ccccc2N1C(=O)/C=C/c1cccc(F)c1 (stereo unspecified)
CN1C(=O)/C(=C/C=C2\SCCN2C)N(C)C1=S
O=C(/C=C/Sc1ccccc1)c1ccccc1
C=C(C(=O)c1ccccc1)C(C)C(=C)C(=O)c1ccccc1
O=C(/C(C=Nc1ccc(Br)cc1)=C(/O)c1ccco1)C(F)(F)F
O=C(N/N=C\c1ccc(Oc2ccccc2)cc1)c1csnn1
Cc1cccc(/C(N)=N/OC(=O)c2ccco2)c1
O=C1/C(=C/c2cccs2)CCC1C1CCCC1 (stereo unspecified)
CC1=CC(c2ccccc2)=Nc2ccc(C)cc2N1
O=C(c1ccccc1)c1nnc(-c2ccccc2F)o1
CN1CCN(Cc2nc3ccccc3c(=O)n2Cc2nc(-c3ccc4ccccc4c3)cs2)CC1
COc1ccc(C2=NN(C(C#N)c3ccc(OC)cc3)C(c3ccccc3)C2)cc1 (stereo unspecified)
CCOc1ccc(-c2nc3ccccc3c(=O)o2)cc1
CCSc1ncc(/C=N/Nc2ccc(Cl)cc2)n1C
CCOC(=O)c1[nH]c2c(c1C)C(=O)CC(c1ccco1)C2 (stereo unspecified)
CCCC(O)(CCC)C(=O)NN(C(=O)CCl)c1ccccc1
O=C(O)CCCNC(=O)Nc1ccccc1
CC(C)c1cc(C(=O)Nc2cc(Cl)ccc2O)no1
O=c1[nH][nH]cc1C=Nc1ccccc1O
O=c1oc2cc(Cl)ccc2n1CSc1nc2ccccc2s1
CN1CCN(Cc2cc(Cl)c3cccnc3c2OC(=O)c2cccs2)CC1
CCOC(=O)CC(=O)CSc1nc2ccc(C)cc2cc1C#N
COCCNC(=O)c1cc(-c2cccs2)on1
COC(=O)CSc1nc2ccc(C)cc2cc1C#N
O=c1[nH]c(=O)n([C@H]2C[C@H](O)[C@@H](CO)O2)cc1C(F)(F)F
COc1cc(C(Nc2ccccn2)c2ccc3ccc(C)nc3c2O)cc(OC)c1O (stereo unspecified)
Cc1c(NC(=O)CSc2cccc3cccnc23)c(=O)n(-c2ccccc2)n1C
CCOC(=O)C(C)On1c(-c2ccc(Cl)cc2)nc2ccc([N+](=O)[O-])cc21 (stereo unspecified)
Cc1ccc(COn2c(-c3ccc(Cl)cc3)nc3ccc([N+](=O)[O-])cc32)cc1
